According to the supplement of paper PMC10646978:
± gives the standard deviation.

Tests used:
Conditions in all cases: modulator concentration 10 µM
[1] = tested on: RAW-Dual (murine macrophage reporter line); assay: NF-kB reporter (SEAP) activity fold change vs agonist alone; higher = enhanced NF-kB activity
Procedure, shortened: (§1)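 Compound reached 10 μM final in each well by pin transfer, onto RAW-Dual murine macrophage reporter cells seeded at 50 000 per well in 384-well plates. After 1 hour at 37 °C, the cells were stimulated overnight with a PRR agonist. SEAP in the supernatant was read with QUANTI-Blue at 620 nm absorbance for NF-κB, and Lucia luciferase was read with QUANTI-Luc luminescence for IRF. Each signal was turned into fold change against the mean agonist-only control on the same plate, and two replicate plates were averaged with propagated errors.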

[2] = tested on: RAW-Dual (murine macrophage reporter line); assay: IRF reporter (Lucia luciferase) activity fold change vs agonist alone; higher = enhanced IRF activity
Procedure, shortened: as §1

[3] = tested on: RAW-Dual (murine macrophage reporter line); assay: viability score (confluency relative to resting cells, overnight) (fraction); higher = more viable, active = viable (0.7 or more)
Procedure, shortened: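 Confluency was the readout: RAW-Dual macrophages were imaged with IncuCyte after an overnight exposure to compound at 10 μM final. IncuCyte software produced two masks over all imaged wells. The viability score expresses confluency against resting cells, and both masks had to exceed 70% of resting cells for a compound to meet the cutoff.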

[4] = agonist: CpG ODN 1826 0.5 ug/mL

Structure (SMILES)	NF-kB reporter [1, 4]	NF-kB reporter ([1]; agonist: LPS 0.1 ug/mL)	NF-kB reporter ([1]; agonist: MPLA […])	IRF reporter ([2]; agonist: 3'3'-cGAMP 10 ug/mL)	IRF reporter ([2]; agonist: LPS 0.1 ug/mL)	IRF reporter ([2]; agonist: MPLA […])	viability score [3]
CN(C(=O)COc1coc(CN2CCN(c3ccccc3)CC2)cc1=O)c1ccccc1	0.931 ± 0.052	0.933 ± 0.06	0.977 ± 0.057	0.97 ± 0.034	1.18 ± 0.12	0.986 ± 0.088	1 (active)
Cc1ccc(OCCCOc2cccc3cccnc23)c(Cl)c1	0.808 ± 0.076	1.02 ± 0.056	0.877 ± 0.057	0.947 ± 0.077	1.32 ± 0.14	1.05 ± 0.076	1.01 (active)
CCOC(=O)C1=C(C)NC(C)=C(C(=O)OC)C1c1ccco1 (stereo not given)	1.03 ± 0.17	0.955 ± 0.1	1.03 ± 0.086	0.95 ± 0.037	1.14 ± 0.18	1.2 ± 0.25	1.01 (active)
Cl.Cl.O=C(O)COCCN1CCN(C(c2ccccc2)c2ccc(Cl)cc2)CC1 (stereo not given)	0.906 ± 0.15	0.996 ± 0.29	0.892 ± 0.05	0.942 ± 0.029	1.17 ± 0.39	1.14 ± 0.11	0.987 (active)
CCOC(=O)Cc1nnnn1C	0.888 ± 0.27	1.02 ± 0.11	1.01 ± 0.14	1 ± 0.026	1.14 ± 0.15	1.17 ± 0.13	1 (active)
C=C1CCC(OC(C)=O)C(C)=CCC2C1CC2(C)C (stereo not given)	0.932 ± 0.086	0.776 ± 0.1	0.752 ± 0.071	0.671 ± 0.038	0.928 ± 0.17	0.779 ± 0.24	1.03 (active)
O=C(O)c1cc(O)c(O)c(O)c1	0.306 ± 0.013	0.876 ± 0.078	0.749 ± 0.062	0.594 ± 0.03	1.16 ± 0.2	0.97 ± 0.27	1.02 (active)
CC(=O)N1CC(C(=O)Nc2ccc(Br)c(C)c2)C1	1.05 ± 0.071	0.996 ± 0.082	0.973 ± 0.053	0.988 ± 0.035	1.03 ± 0.048	0.909 ± 0.089	0.997 (active)
COC(CNS(=O)(=O)c1cccnc1)c1ccc(C)s1 (stereo not given)	1.06 ± 0.073	0.992 ± 0.086	1.01 ± 0.096	1.01 ± 0.04	1.02 ± 0.048	0.958 ± 0.12	0.997 (active)
O=C(O)CCC(=O)Nc1ccc(Br)cn1	1.17 ± 0.098	1.02 ± 0.066	1.02 ± 0.04	1.02 ± 0.19	1.12 ± 0.14	0.938 ± 0.27	0.997 (active)
CC1CN(Cc2ccccn2)CCC1=O (stereo not given)	0.988 ± 0.11	0.993 ± 0.064	1.03 ± 0.062	0.978 ± 0.027	1.58 ± 0.23	1.17 ± 0.12	1.01 (active)
O=C(O)CCCCCN1C(=O)c2ccccc2C1=O	0.968 ± 0.089	0.988 ± 0.074	1.04 ± 0.099	1.03 ± 0.034	1.35 ± 0.19	1.5 ± 0.23	1.03 (active)
CCCCSc1nnc2c(n1)OC(c1cccc(F)c1)Nc1ccc(Br)cc1-2 (stereo not given)	1.07 ± 0.18	1.01 ± 0.078	0.951 ± 0.083	0.914 ± 0.036	1.24 ± 0.13	1.13 ± 0.12	1 (active)
C[C@H](Cc1cc2c(c(C(N)=O)c1)N(CCCO)CC2)NCCOc1ccccc1OCC(F)(F)F	1.2 ± 0.2	1.09 ± 0.29	1.03 ± 0.057	0.732 ± 0.058	1.05 ± 0.26	0.893 ± 0.2	0.998 (active)
CS(=O)(=O)C1CCN(C(=O)C2(c3ccccc3)CCOCC2)C1 (stereo not given)	0.986 ± 0.11	1.04 ± 0.083	0.927 ± 0.047	0.977 ± 0.068	1 ± 0.087	1.03 ± 0.33	1.02 (active)
Cc1oncc1C(=O)NCc1cc(C2CC2)n(C)n1	0.927 ± 0.087	0.954 ± 0.12	0.975 ± 0.065	0.946 ± 0.04	0.982 ± 0.072	0.921 ± 0.24	0.997 (active)
c1ccc2oc(SCCCCSc3nc4ccccc4o3)nc2c1	0.959 ± 0.15	1.06 ± 0.11	0.949 ± 0.089	0.821 ± 0.037	1.2 ± 0.12	1.4 ± 0.15	1 (active)
Cc1c(C(=O)OC(C)C)sc(NC(=O)C(C)(C)C)c1C(=O)OC(C)C	0.823 ± 0.081	0.908 ± 0.044	1.09 ± 0.099	1 ± 0.06	1.56 ± 0.095	1.77 ± 0.16	0.985 (active)
Cn1nccc1-c1ccc(CNC(=O)c2cc(Br)cs2)cn1	1.02 ± 0.082	0.974 ± 0.078	1.16 ± 0.12	1.03 ± 0.032	1.35 ± 0.17	1.53 ± 0.23	1 (active)
Cc1ccnc2c1NC(=O)c1cccnc1N2C1CC1	1.19 ± 0.26	1.2 ± 0.3	0.967 ± 0.067	0.88 ± 0.035	1.34 ± 0.36	1.29 ± 0.097	0.994 (active)
Oc1ccccc1C=NNc1nc(-c2ccccc2)cc(-c2ccccc2)n1	0.769 ± 0.066	1.02 ± 0.088	1.03 ± 0.12	1.19 ± 0.12	1.16 ± 0.16	1.26 ± 0.2	0.987 (active)
O=S(=O)(Nc1ccc(-c2nc3cccnc3s2)cc1)c1cccs1	0.902 ± 0.23	0.748 ± 0.23	0.566 ± 0.07	0.783 ± 0.027	0.973 ± 0.37	0.892 ± 0.12	0.672 (inactive)
O=C(CCn1cnc2ccccc2c1=O)NCC1CCCN1c1ccccc1 (stereo not given)	1.05 ± 0.054	1 ± 0.086	0.987 ± 0.046	0.983 ± 0.053	1.3 ± 0.086	1.2 ± 0.14	0.995 (active)
COc1ccccc1OCC(=O)NCC1CCN(C(C)C)CC1	1.12 ± 0.062	1.07 ± 0.099	0.92 ± 0.049	1.09 ± 0.099	1.13 ± 0.21	1.05 ± 0.34	0.991 (active)
O=C(Nc1cc(N2CCN(Cc3ccccc3)CC2)ncn1)c1ccc2ccccc2n1	0.528 ± 0.04	0.984 ± 0.077	0.846 ± 0.036	0.94 ± 0.049	1.07 ± 0.067	1.24 ± 0.23	1.01 (active)
